Measured values reported in PubChem BioAssay AID1159580 (chemical genetic matrix, 2015).
About 2,000 (36%) of roughly 5,500 compounds were called active. Another 18% or so got no clear call; they are omitted. Rule as the data show it: active = normalized growth mostly below about 0.91 (no sharp cut-off); inconclusive = no clear call, values can overlap the other calls; inactive = mostly above about 0.92. The list shows a part of the results.

Assay: chemical genetic growth profiling, strain panel (AID 1159580);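 also: tested at 20 µM; growth read once vehicle control cultures reached saturation at 30 °C; 1 = growth at the plate median or of vehicle wells; lower values mean less growth of the strain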
Details: growth OD

Measured: normalized growth

COc1ccc2c(c1)[nH]c1c(C)nccc12
inactive: S. cerevisiae deletion strains, locus YJR075W, strain HOC1, hits give low values 1.02 | S. cerevisiae deletion strains, locus YKL009W, strain mrt4, hits give low values 0.954 | S. cerevisiae deletion strains, locus YKL068W, hits give low values 0.978 | S. cerevisiae deletion strains, locus YKL085W, strain MDH1 (second series), hits give low values 0.979 | S. cerevisiae deletion strains, locus YKL085W, strain MDH1, hits give low values 0.979 | S. cerevisiae deletion strains, locus YKL160W, strain elf1, hits give low values 0.996 | S. cerevisiae deletion strains, locus YKL190W, strain CNB1, hits give low values 1.01 | S. cerevisiae deletion strains, locus YKR001C, strain vps1, hits give low values 0.962 | S. cerevisiae deletion strains, locus YKR026C, strain gcn3, hits give low values 0.978 | S. cerevisiae deletion strains, locus YKR091W, strain srl3, hits give low values 0.996 | S. cerevisiae deletion strains, locus YLL001W, strain dnm1, hits give low values 0.987 | S. cerevisiae deletion strains, locus YLL026W, hits give low values 0.993 | S. cerevisiae deletion strains, locus YLL041C, strain sdh2, hits give low values 0.993 | S. cerevisiae deletion strains, locus YLR027C, strain aat2, hits give low values 0.992 | S. cerevisiae deletion strains, locus YLR039C, strain RIC1, hits give low values 1.22 | S. cerevisiae deletion strains, locus YLR058C, strain SHM2, hits give low values 1.01 | S. cerevisiae deletion strains, locus YLR102C, strain apc9, hits give low values 0.981 | S. cerevisiae deletion strains, locus YLR113W, strain HOG1, hits give low values 1 | S. cerevisiae deletion strains, locus YLR221C, strain rsa3, hits give low values 0.995 | S. cerevisiae deletion strains, locus YLR258W, strain gsy2, hits give low values 0.995 | S. cerevisiae deletion strains, locus YLR262C, strain YPT6 (second series), hits give low values 1.03 | S. cerevisiae deletion strains, locus YLR262C, strain YPT6, hits give low values 1.21 | S. cerevisiae deletion strains, locus YLR268W, strain sec22, hits give low values 1 | S. cerevisiae deletion strains, locus YLR320W, strain mms22, hits give low values 1 | S. cerevisiae deletion strains, locus YLR330W, strain CHS5, hits give low values 0.997 | S. cerevisiae deletion strains, locus YLR342W, strain FKS1 (second series), hits give low values 1.02 | S. cerevisiae deletion strains, locus YLR342W, strain FKS1, hits give low values 1 | S. cerevisiae deletion strains, locus YLR357W, strain rsc2, hits give low values 0.978 | S. cerevisiae deletion strains, locus YLR370C, strain arc18, hits give low values 1 | S. cerevisiae deletion strains, locus YLR371W, strain rom2, hits give low values 0.979 | S. cerevisiae deletion strains, locus YLR384C, strain iki3, hits give low values 0.999 | S. cerevisiae deletion strains, locus YLR418C, strain cdc73, hits give low values 1.03 | S. cerevisiae deletion strains, locus YML016C, strain PPZ1, hits give low values 1.01 | S. cerevisiae deletion strains, locus YML032C, strain rad52, hits give low values 0.926 | S. cerevisiae deletion strains, locus YML120C, strain ndi1, hits give low values 1 | S. cerevisiae deletion strains, locus YML124C, strain tub3, hits give low values 0.982 | S. cerevisiae deletion strains, locus YMR058W, strain fet3, hits give low values 0.983 | S. cerevisiae deletion strains, locus YMR078C, strain ctf18, hits give low values 0.976 | S. cerevisiae deletion strains, locus YMR125W, strain sto1, hits give low values 0.975 | S. cerevisiae deletion strains, locus YMR129W, hits give low values 0.988 | S. cerevisiae deletion strains, locus YMR205C, strain PFK2, hits give low values 0.999 | S. cerevisiae deletion strains, locus YMR223W, strain ubp8, hits give low values 0.962 | S. cerevisiae deletion strains, locus YMR231W, strain pep5, hits give low values 1.01 | S. cerevisiae deletion strains, locus YMR263W, strain SAP30, hits give low values 1.01 | S. cerevisiae deletion strains, locus YMR307W, strain GAS1, hits give low values 1.12 | S. cerevisiae deletion strains, locus YNL067W, strain RPL9B, hits give low values 0.971 | S. cerevisiae deletion strains, locus YNL071W, strain lat1, hits give low values 0.991 | S. cerevisiae deletion strains, locus YNL128W, strain TEP1, hits give low values 1.03 | S. cerevisiae deletion strains, locus YNL153C, strain GIM3, hits give low values 1.02 | S. cerevisiae deletion strains, locus YNL183C, strain NPR1, hits give low values 0.982 | S. cerevisiae deletion strains, locus YNL209W, strain ssb2, hits give low values 0.996 | S. cerevisiae deletion strains, locus YNL233W, strain BNI4, hits give low values 1.01 | S. cerevisiae deletion strains, locus YNL248C, strain rpa49, hits give low values 0.966 | S. cerevisiae deletion strains, locus YNL250W, strain rad50, hits give low values 0.986 | S. cerevisiae deletion strains, locus YNL271C, strain bni1, hits give low values 0.991 | S. cerevisiae deletion strains, locus YNL298W, strain CLA4, hits give low values 0.968 | S. cerevisiae deletion strains, locus YNL307C, strain MCK1, hits give low values 0.967 | S. cerevisiae deletion strains, locus YNL322C, strain KRE1 (second series), hits give low values 1 | S. cerevisiae deletion strains, locus YNL322C, strain KRE1, hits give low values 1.01 | S. cerevisiae deletion strains, locus YNR049C, strain mso1, hits give low values 0.997 | S. cerevisiae deletion strains, locus YNR052C, strain pop2, hits give low values 0.961 | S. cerevisiae deletion strains, locus YOL006C, strain TOP1, hits give low values 0.963 | S. cerevisiae deletion strains, locus YOL012C, strain htz1 1.03 | S. cerevisiae deletion strains, locus YOL147C, strain pex11, hits give low values 0.984 | S. cerevisiae deletion strains, locus YOR001W, strain rrp6, hits give low values 1.02 | S. cerevisiae deletion strains, locus YOR061W, strain CKA2, hits give low values 1.04 | S. cerevisiae deletion strains, locus YOR069W, strain VPS5, hits give low values 1 | S. cerevisiae deletion strains, locus YOR070C, strain gyp1, hits give low values 0.995 | S. cerevisiae deletion strains, locus YOR080W, strain dia2, hits give low values 1.01 | S. cerevisiae deletion strains, locus YOR083W, strain WHI5, hits give low values 0.996 | S. cerevisiae deletion strains, locus YOR106W, strain vam3, hits give low values 0.983 | S. cerevisiae deletion strains, locus YOR136W, strain idh2, hits give low values 0.971 | S. cerevisiae deletion strains, locus YOR144C, strain elg1, hits give low values 0.988 | S. cerevisiae deletion strains, locus YOR184W, strain ser1, hits give low values 0.953 | S. cerevisiae deletion strains, locus YOR231W, strain MKK1, hits give low values 1 | S. cerevisiae deletion strains, locus YOR265W, strain rbl2, hits give low values 0.996 | S. cerevisiae deletion strains, locus YOR270C, strain vph1, hits give low values 0.974 | S. cerevisiae deletion strains, locus YOR290C, strain snf2, hits give low values 0.99 | S. cerevisiae deletion strains, locus YOR316C, strain cot1, hits give low values 0.985 | S. cerevisiae deletion strains, locus YPL051W, strain arl3, hits give low values 0.986 | S. cerevisiae deletion strains, locus YPL055C, strain LGE1, hits give low values 1.02 | S. cerevisiae deletion strains, locus YPL078C, strain atp4, hits give low values 0.995 | S. cerevisiae deletion strains, locus YPL106C, strain sse1, hits give low values 0.972 | S. cerevisiae deletion strains, locus YPL240C, strain hsp82, hits give low values 0.981 | S. cerevisiae deletion strains, locus YPL241C, strain CIN2, hits give low values 1.01 | S. cerevisiae deletion strains, locus YPL256C, strain CLN2, hits give low values 1.01 | S. cerevisiae deletion strains, locus YPR119W, strain clb2, hits give low values 0.988 | S. cerevisiae deletion strains, locus YPR141C, strain kar3, hits give low values 0.979 | S. cerevisiae deletion strains, locus YPR163C, strain tif3, hits give low values 0.975 | S. cerevisiae deletion strains, locus YPR167C, strain met16, hits give low values 1 | S. cerevisiae deletion strains, strain wtn01, hits give low values 0.998 | S. cerevisiae strains, strain wild type, hits give low values 0.998
